Measured values reported in PubChem BioAssay (NCATS).
Inconclusive results are not listed. A number with no mark means an inactive call. Calls come from the whole dose curve; as a rule, active = well fitted activation curve with a large enough effect; inconclusive = small, poorly fitted or top-dose-only effect; inactive = flat fitted curve, though single readings scatter.

Experiment: Cellular Toxicity (caspase-3) Jurkat (AID 655);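 note: cells exposed to compound for 16 h at 37 °C before reading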
Conditions: Jurkat caspase-3 activation, luminescence; caspase-3 activation: at 92.2 µM (top of the series), DMSO = 0%, tamoxifen = 100%
Text: NIH Chemical Genomics Center [NCGC]
NIH Molecular Libraries Screening Centers Network [MLSCN]
National Institutes of Environmental Health Sciences [NIEHS]
National Toxicology Program [NTP]
We have developed a 1536-well cell-based assay for quantitative high throughput screening (qHTS) against a number of cell lines to determine in vitro caspase 3/7 of small molecules. This particular assay uses the Jurkat cell line which is derived from human T cell leukemia.
NCGC Assay Protocol Summary:
The Caspase-Glo 3/7 assay (Promega) is a homogeneous method to measure caspase-3 and caspase-7 activities in cultured cells. The quantitation of caspase 3/7 activity is based on the cleavage of a peptide-aminoluciferin substrate. After caspase cleaves the substrate the free aminoluciferin is liberated and serves as the substrate of luciferase, which generates the light. The luminescent signal is proportional to amount of caspase 3/7 activity present.
Using the Caspase-Glo 3/7 assay, the amount of caspase 3/7 activity was measured in the Jurkat cell line with complete culture medium following compound treatment for 16 hours. The assay was performed in opaque white 1536-well plates. In the screen, tamoxifen and doxorubicin were used as positive controls. Library compounds were measured for their ability to cause the activation of caspase 3/7 in the cell line, as reflected by an increase in luminescence signal, in a concentration-dependent manner. Data were normalized to the controls for basal activity (DMSO only) and 100% stimulation (100 uM tamoxifen). AC50 values were determined from concentration-response data modeled with the standard Hill equation.
qHTS protocol for caspase 3/7 assay in Jurkat cells
[Step] [Parameter] [Value] [Description]
1. Reagent; 5 uL; 5000 Jurkat cells/well
3. Controls; 23 nL; Tamoxifen 0.23 uM to 100 uM & Doxorubicin 7.0 pM to 100 uM
4. Time; 16 hr; 37 °C incubation
5. Reagent; 5 uL; Caspase-Glo 3/7 reagent
6. Time; 20 min; Room Temperature
7. Detection; Luminescence; Viewlux plate reader
Keywords: caspase 3/7, apoptosis, Jurkat cell line, luminescence, NTPHTS, NTPHTS_NCGC, NIEHS, EPA, DSSTox, MLSMR, MLSCN, NIH Roadmap, qHTS, NCGC

For `COc1ccccc1[N+](=O)[O-]`, which caspase-3 activation is on record?
Its caspase-3 activation is 10.8%.

For `Cc1ccc(CO)cc1`, which caspase-3 activation is on record?
Its caspase-3 activation is 2.2%.

For `Cc1ccccc1Br`, which caspase-3 activation is on record?
Its caspase-3 activation is -0.129%.

With `O=C(O)c1ccccc1[N+](=O)[O-]` as the molecule, how does the caspase-3 activation read?
The caspase-3 activation was -0.644%.

For `Cc1ccc(C)cc1`, which caspase-3 activation is on record?
Its caspase-3 activation is 2.23%.

Which caspase-3 activation does the source give for `O=C1OC(=O)c2c(Cl)c(Cl)c(Cl)c(Cl)c21` here?
The caspase-3 activation was 0.457%.

With `O=CNc1ccccc1` as the molecule, how does the caspase-3 activation read?
Its caspase-3 activation is 0.613%.

Which caspase-3 activation does the source give for `COC(=O)CC#N` here?
Its caspase-3 activation is 1.32%.

Which caspase-3 activation does the source give for `Cc1cccc2ccccc12` here?
The caspase-3 activation was -1.75%.

For `CC(=O)Nc1cccc(N)c1`, which caspase-3 activation is on record?
Its caspase-3 activation is 1.66%.

For `N#Cc1ccccc1`, which caspase-3 activation is on record?
The caspase-3 activation was -1.39%.

For `Cc1cccc(C)c1O`, which caspase-3 activation is on record?
The caspase-3 activation was -0.87%.

Which caspase-3 activation does the source give for `Nc1cccc(C(F)(F)F)c1` here?
The caspase-3 activation was -0.253%.

With `CC(=O)OC(C)C` as the molecule, how does the caspase-3 activation read?
Its caspase-3 activation is -0.432%.

For `c1ccc2c(c1)ccc1ncccc12`, which caspase-3 activation is on record?
Its caspase-3 activation is 3.47%.

Which caspase-3 activation does the source give for `CCC(C)(C)OC` here?
Its caspase-3 activation is 1.32%.

Which caspase-3 activation does the source give for `Nc1ccc([N+](=O)[O-])c(N)c1` here?
Its caspase-3 activation is 0.952%.

With `CCC(O)C(C)(C)C` (stereo not given) as the molecule, how does the caspase-3 activation read?
The caspase-3 activation was 2.09%.

With `Cc1ccc2ncccc2c1` as the molecule, how does the caspase-3 activation read?
The caspase-3 activation was 0.555%.

For `Cc1ccc(Cl)cc1`, which caspase-3 activation is on record?
Its caspase-3 activation is 1.47%.

With `O=C(O)CNC(=O)c1ccc([N+](=O)[O-])cc1` as the molecule, how does the caspase-3 activation read?
The caspase-3 activation was 1.61%.

With `C/C=C1\CC2C=CC1C2` (stereo not given) as the molecule, how does the caspase-3 activation read?
Its caspase-3 activation is -1.14%.

For `Cc1cccc(C(=O)O)c1[N+](=O)[O-]`, which caspase-3 activation is on record?
Its caspase-3 activation is 0.0965%.

Which caspase-3 activation does the source give for `O=C(O)CN(CC(=O)O)CC(=O)O` here?
Its caspase-3 activation is 1.43%.

Which caspase-3 activation does the source give for `C=CCCCCCC` here?
The caspase-3 activation was -1.08%.

With `CC(C)Cc1nccs1` as the molecule, how does the caspase-3 activation read?
The caspase-3 activation was 1.45%.

Which caspase-3 activation does the source give for `CCN(Cc1ccccc1)c1ccccc1` here?
Its caspase-3 activation is 1.93%.

For `Cc1cc([N+](=O)[O-])ccc1N`, which caspase-3 activation is on record?
Its caspase-3 activation is -1.03%.

With `CCc1ccccc1O` as the molecule, how does the caspase-3 activation read?
The caspase-3 activation was 0.741%.

With `C=C(C)C(=O)OCCCCCCCCCC` as the molecule, how does the caspase-3 activation read?
The caspase-3 activation was -0.118%.

With `C=CCOC(=O)COCCC(C)C` as the molecule, how does the caspase-3 activation read?
Its caspase-3 activation is -0.573%.

Which caspase-3 activation does the source give for `CC(=O)CCc1ccccc1` here?
The caspase-3 activation was -1.19%.

For `CC(C)c1ccccc1`, which caspase-3 activation is on record?
The caspase-3 activation was -0.787%.

Which caspase-3 activation does the source give for `CCCCC(CC)C(=O)O` (stereo not given) here?
Its caspase-3 activation is 1.13%.

For `N#CCc1ccccc1[N+](=O)[O-]`, which caspase-3 activation is on record?
The caspase-3 activation was 1.28%.

With `Cc1cccc(C(=O)O)c1` as the molecule, how does the caspase-3 activation read?
The caspase-3 activation was -6.77%.

With `CNC(=O)N(c1ccccc1)c1ccccc1` as the molecule, how does the caspase-3 activation read?
Its caspase-3 activation is 1.82%.

With `FB(F)F` as the molecule, how does the caspase-3 activation read?
Its caspase-3 activation is 1.14%.

Which caspase-3 activation does the source give for `CCCCC(CC)COC(=O)CCCCC(=O)OCC(CC)CCCC` (stereo not given) here?
Its caspase-3 activation is -0.708%.

For `CCOCC(=O)O`, which caspase-3 activation is on record?
The caspase-3 activation was -1.08%.
